{"source": "PubChem BioAssay (Tox21)", "note": "Inconclusive results are not listed. Unmarked numbers belong to inactive results. Active and inactive are the calls of the source. Calls come from the whole dose curve; as a rule, active = well fitted cell-killing curve with a large enough effect in the repeat runs; inconclusive = weak or mixed curves, or effect the other way; inactive = no such curve, though single readings can be large or run the other way. % is set by controls: 0 for no effect and ±100 for the full control effect.", "data": [{"test": "qHTS assay to identify small molecule antagonists of the peroxisome proliferator-activated receptor gamma (PPARg) signaling pathway - cell viability counter screen (AID 743194); note: nearly all actives have a fitted effect of over 55% in size", "conditions": "PPARg-bla HEK293H viability, CellTiter-Glo luminescence, 17 h; Potency: co-treated with 50 nM rosiglitazone; series mostly up to 62.6 µM; activity change, negative = cytotoxicity: at the top concentration", "excerpt": "U.S. Tox21 Program National Center for Advancing Translational Sciences [NCATS] NIH Chemical Genomics Center [NCGC] U.S. Environmental Protection Agency [EPA] National Institutes of Environmental Health Sciences [NIEHS] National Toxicology Program [NTP] U.S. Food and Drug Administration [FDA] Tox21 Assay Overview: The peroxisome proliferator-activated receptors (PPARs) are lipid-activated transcription factors of the nuclear receptor superfamily with three distinct subtypes namely PPAR alpha, PPAR delta (also called PPAR beta) and PPAR gamma (PPARg). All these subtypes heterodimerize with Retinoid X receptor (RXR) and these heterodimers regulate transcription of various genes. PPAR-gamma receptor (glitazone receptor) is involved in the regulation of glucose and lipid metabolism. To identify the compounds that activate PPAR-gamma signaling, GeneBLAzer PPAR gamma UAS-bla HEK293H cell line (Invitrogen, Carlsbad, CA, USA) containing a beta-lactamase reporter gene under the control of an Upstream Activator Sequence (UAS) was used to screen the Tox21 compound library. The cytotoxicity of the Tox21 compound library against the PPARg-bla cell line was tested in parallel by measuring the cell viability using CellTiter-Glo assay in the same wells.\nTox21 Assay Protocol Summary: PPARg-bla cells were dispensed at 3000 cells/5uL/well in 1536-well black wall/clear bottom plates using a Multidrop Combi (Thermo Fisher Scientific, Waltham, MA) dispenser. After the assay plates were incubated at 37 C and 5% CO2 for 5 h, 23 nL of compounds dissolved in DMSO, positive controls or DMSO only was transferred to the assay plate by a Pintool station (Kalypsys, San Diego, CA), followed by addition of 1ul Rosiglitazone (50 nM, final concentration in the wells). The assay plates were incubated at 37 C for 17 h, and then 1 uL of LiveBLAzerTM B/G FRET substrate was added using a Bioraptr Flying Reagent Dispenser (FRD) workstation (Beckman Coulter, Indianapolis, IN, USA). The assay plates were incubated at room temperature for 1 h and fluorescence intensity was measured by an Envision plate reader (PerkinElmer, Shelton, CT). For cell viability readout that measures cytotoxicity, 4 ul/well of CellTiter-Glo reagent was added into the assay plates using a Flying Reagent Dispenser. After 30 min incubation at room temperature, the luminescence intensity in the plates was measured using a ViewLux plate reader (PerkinElmer).", "values": [{"compound": "O=S1(=O)OCCO1", "activity change, negative = cytotoxicity": "-0.636% [at 81.1 µM, co-treated with 50 nM rosiglitazone]"}, {"compound": "NC(=O)OCCCc1ccccc1", "activity change, negative = cytotoxicity": "18.9%"}, {"compound": "CCNc1nc(Cl)nc(NC(C)(C)C)n1", "activity change, negative = cytotoxicity": "-19%"}, {"compound": "Clc1ccc(C(Cl)(Cl)Cl)cn1", "activity change, negative = cytotoxicity": "-2.66%"}, {"compound": "CNC(=O)O/N=C(/CSC)C(C)(C)C", "activity change, negative = cytotoxicity": "-11.3%"}, {"compound": "CCN1CCCC1CNC(=O)C(O)(c1ccccc1)c1ccccc1", "note": "(stereo not given)", "activity change, negative = cytotoxicity": "16.1%"}, {"compound": "C[C@H](N)C(=O)c1ccccc1", "activity change, negative = cytotoxicity": "-7.29% [at 81.1 µM]"}, {"compound": "CN1COCN(Cc2cnc(Cl)s2)/C1=N\\[N+](=O)[O-]", "activity change, negative = cytotoxicity": "3.16%"}, {"compound": "CCOP(=S)(OCC)SCCl", "activity change, negative = cytotoxicity": "15%"}, {"compound": "C=CC1(C)OC(=O)N(c2cc(Cl)cc(Cl)c2)C1=O", "note": "(stereo not given)", "Potency": "inactive"}, {"compound": "COc1cccc([C@@]2(O)CCCC[C@@H]2CN(C)C)c1", "activity change, negative = cytotoxicity": "-0.483% [at 62.6 µM]"}, {"compound": "CCN[C@@H](C)Cc1cccc(C(F)(F)F)c1", "activity change, negative = cytotoxicity": "1.22% [at 62.6 µM]"}, {"compound": "CN=CNc1ccc(C)cc1C", "activity change, negative = cytotoxicity": "1.58%"}, {"compound": "CCOc1cc(OP(=S)(OC)OC)nc(CC)n1", "activity change, negative = cytotoxicity": "15.1%"}, {"compound": "N#CN", "activity change, negative = cytotoxicity": "6.18% [at 232 µM, co-treated with 50 nM rosiglitazone]"}, {"compound": "CN(CCO)CCO", "activity change, negative = cytotoxicity": "2.47% [at 81.1 µM]"}, {"compound": "NC1(c2ccccc2)CCCCC1", "activity change, negative = cytotoxicity": "4.24% [at 81.1 µM]"}, {"compound": "O=C(Cl)/C=C/C(=O)Cl", "activity change, negative = cytotoxicity": "4.73% [at 81.1 µM, co-treated with 50 nM rosiglitazone]"}, {"compound": "COC(=O)c1ccccc1CS(=O)(=O)NC(=O)Nc1nc(OC)cc(OC)n1", "activity change, negative = cytotoxicity": "3.54%"}, {"compound": "Cc1ccc(S(=O)(=O)N[C@@H](CCCCN)C(=O)CCl)cc1", "activity change, negative = cytotoxicity": "-1.37%"}, {"compound": "CCC(CC)(CNC(=O)CCCO)c1cccc(OC)c1", "activity change, negative = cytotoxicity": "23.4% [at 62.6 µM]"}, {"compound": "N#CC(Br)(Br)C(N)=O", "activity change, negative = cytotoxicity": "14.7%"}, {"compound": "CC(C)(N)Cc1ccccc1Cl", "activity change, negative = cytotoxicity": "4.7% [at 62.6 µM]"}, {"compound": "Cc1ccc(-c2nc3ccc(C)cn3c2CC(=O)N(C)C)cc1", "activity change, negative = cytotoxicity": "-1.07% [at 62.6 µM]"}, {"compound": "C=CCc1cc(OC)c2c(c1)OCO2", "activity change, negative = cytotoxicity": "-16% [at 81.1 µM]"}, {"compound": "COc1ccc(CN2CCNCC2)c(OC)c1OC", "activity change, negative = cytotoxicity": "14.6% [at 62.6 µM]"}, {"compound": "CC1NCCOC1c1ccccc1", "note": "(stereo not given)", "activity change, negative = cytotoxicity": "16.3% [at 62.6 µM]"}, {"compound": "C[C@]12C=CC(=O)C=C1CC[C@@H]1[C@@H]2CC[C@@]2(C)[C@H]1CC[C@]2(C)O", "activity change, negative = cytotoxicity": "12.7% [at 62.6 µM]"}, {"compound": "CCCOC(=O)Cc1ccc(OCC(=O)N(CC)CC)c(OC)c1", "activity change, negative = cytotoxicity": "0.319%"}, {"compound": "O=C1CC(=O)NC(=O)N1", "activity change, negative = cytotoxicity": "-1.74%"}, {"compound": "CCOC1Oc2ccc(OS(C)(=O)=O)cc2C1(C)C", "note": "(stereo not given)", "activity change, negative = cytotoxicity": "-11%"}, {"compound": "CC(C)(O)C(Cl)(Cl)Cl", "activity change, negative = cytotoxicity": "2.25%"}, {"compound": "ClCCCCCCCl", "activity change, negative = cytotoxicity": "15.1%"}, {"compound": "CCN(CC)CCOC(=O)C(O)(c1ccccc1)c1ccccc1", "activity change, negative = cytotoxicity": "-3.11%"}, {"compound": "C=C(Cl)CSC(=S)N(CC)CC", "activity change, negative = cytotoxicity": "13.3% [at 81.1 µM, co-treated with 50 nM rosiglitazone]"}, {"compound": "CC1N=C(N)OC1c1ccccc1", "note": "(stereo not given)", "activity change, negative = cytotoxicity": "0.68% [at 81.1 µM]"}, {"compound": "CCCCCCC(=O)CCCCCC/C=C/C[C@@H](O)[C@H](O)[C@@](N)(CO)C(=O)O", "activity change, negative = cytotoxicity": "8.49% [at 29.1 µM, co-treated with 50 nM rosiglitazone]"}, {"compound": "CCOP(=O)(CN(CCO)CCO)OCC", "activity change, negative = cytotoxicity": "15.8%"}, {"compound": "NNCc1ccccc1", "activity change, negative = cytotoxicity": "-28.6% [at 81.1 µM, co-treated with 50 nM rosiglitazone]"}, {"compound": "COC1=CC(=O)O[C@@H](/C=C/c2ccccc2)C1", "activity change, negative = cytotoxicity": "5.66% [at 81.1 µM, co-treated with 50 nM rosiglitazone]"}]}]}
